Screening results: PubChem BioAssay, Broad Institute
Tgondii IFNg: blocks Toxoplasma gondii growth in the presence of IFN-gamma | Toxoplasma gondii growth in IFN-gamma-treated host cells; hits give low values | activity change, negative = inhibition, % (no concentration beside the values) | 69,000 compounds, 3.8% hits | AID 1259416; in the data active = activity change below about -70%, passing the limit was not always enough;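 also: host cells are HeLa cells infected with Toxoplasma gondii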
Large screens that a line does not name were inactive. Only a selection was taken, and hits are over-represented in it overall.

Clc1ccc(-c2nnc(-c3nc(NCc4ccccc4)c4ccccc4n3)o2)cc1	none
O=C1C(Cc2c[nH]c3ccccc23)N=C2c3ccccc3N=C(SCc3cc(=O)n4cc(Cl)ccc4n3)N12 (stereo not drawn)	none
CCn1ncc(S(=O)(=O)NCC2(c3ccccc3)CCOCC2)c1C	none
COc1ccc(C(=O)N2CCc3c([nH]c4ccccc34)C2c2ccc(SC)cc2)cc1 (stereo not drawn)	Tgondii IFNg -104.6
CCOc1ccc(-c2nc(CSc3nc4c(=O)[nH]cnc4n3-c3ccccc3)c(C)o2)cc1OC	none
C=CCNc1c(C(=O)OC)c(=O)[nH]c2ccc(F)cc12	none
CCc1[nH]nc2c1C(c1ccc(C#CCCO)cc1)CC(=O)N2 (stereo not drawn)	none
CCOc1ccccc1-c1nc(Cn2ccn3nc(-c4ccccc4OC)cc3c2=O)c(C)o1	none
O=C(c1ccc(F)cc1)N1c2ccccc2Sc2ccc(C(F)(F)F)cc21	Tgondii IFNg -76.4
O=C1OCCN1/N=C/c1ccc([N+](=O)[O-])o1	none
c1ccc(CSc2nnnn2-c2ccc3c(c2)OCO3)nc1	none
O=C(Cn1ccnc1)NC(Cc1cccs1)c1nccs1 (stereo not drawn)	none
Cc1ccc(-n2c(SCc3nc(-c4ccccc4C)oc3C)nc3c(=O)[nH]cnc32)cc1	none
COC1COC2(CCN(C(=O)C3CC(F)(F)C3)CC2)C1 (stereo not drawn)	none
CC(C)c1nnsc1CN1CCCC(O)(CO)C1 (stereo not drawn)	none
CSc1cccc(NC(=S)NCc2ccc(F)cc2)c1	none
CCn1c(C2CCNCC2)nn(Cc2csc(-c3ccccc3)n2)c1=O	none
C[C@@H]1CN([C@@H](C)CO)C(=O)c2ccccc2-c2ccccc2CO[C@@H]1CN(C)C(=O)Nc1ccc(-c2ccccc2)cc1	none
Cc1noc(C)c1CN1CC2(CCN(C(=O)NC(C)C)C2)CC1=O (stereo not drawn)	none
CCOc1ccc(S(=O)(=O)Nc2ccccn2)cc1C	none
O=C(CN1CCC(c2nc3ccccc3[nH]2)CC1)N1CCCc2ccccc21	none
CCCNC(=O)Oc1noc2ccc(Cl)cc12	none
COc1c(O)cc2oc3cc(O)c(CC=C(C)C)c(O)c3c(=O)c2c1CC=C(C)C	Tgondii IFNg -71.3
O=C(c1cccc2cccnc12)N1CCC2(CC(=O)N(c3ccccc3)C2)C1 (stereo not drawn)	none
CC(C)(C)c1ccc2[nH]c3c(c2c1)CCCC3=O	Tgondii IFNg -84.5
Cc1ccc(C(=O)N2CCCC(c3cc(N(C)C)nc(-c4ccncc4)n3)C2)c(=O)n1C (stereo not drawn)	none
C[C@@H]1CN([C@@H](C)CO)C(=O)c2cccc(NS(C)(=O)=O)c2O[C@H]1CN(C)Cc1ccc(-c2ccccc2)cc1	none
COc1ccc(-c2nnc3sc(C4COc5ccccc5O4)nn23)cc1OC (stereo not drawn)	none
O=C1NCC2(CCCN(C(=O)Cc3cn4ccsc4n3)C2)O1 (stereo not drawn)	none
Cc1cccc(CN2CCC3(CCC(COCC4CC4)N3C)CC2)n1 (stereo not drawn)	Tgondii IFNg -85
COCC(=O)N1CCC(c2nc3ccc(N4CCOCC4)cn3n2)CC1	none
O=C(c1n[nH]c2c1CCCC2)N1CCC(c2[nH]ncc2-c2ccccc2)CC1	none
O=C(CN1CCCC1)N1CCc2ccccc21	none
CCOC(=O)CNC(=O)N1CCC2(CC1)Nc1ccccc1-n1cccc12	none
O=C(COc1ccc(Cl)cc1)Nc1ccc(Cl)cn1	none
CCc1cc(=O)oc2cc(OCC=C(C)C)ccc12	none
C[C@H](CO)N1C[C@H](C)[C@H](CN(C)C(=O)c2cc(-c3ccccc3)on2)OCc2cnnn2CCCC1=O	Tgondii IFNg -75.6
COc1ccc(C(=O)Nc2ccc(-c3nc(-c4ccccc4)co3)cc2)cc1OC	none
Cc1cnn(Cc2nc(-c3ccc(NC(=O)CCc4ccccc4)cc3)oc2C)c1	Tgondii IFNg -84
CN(C)C(=O)CN1CCC2(CCCN(Cc3nccn3C)C2)C1=O (stereo not drawn)	none
COc1ccc(-c2ccc(=O)n(C[C@H](C)NC(=O)c3ccc4c(c3)n(C)c(=O)n4C)n2)cc1	none
O=C(Nc1c(C(=O)NCc2ccccn2)[nH]c2ccccc12)c1ccc(Cl)cc1	none
Cc1nccn1CCNC(=O)CC1C(=O)NCCN1Cc1c(F)cccc1Cl (stereo not drawn)	none
CCOC(=O)c1nc(Nc2ccc(OC)c(OC)c2)c2ccccc2n1	none
CCCN1CCC(c2cc3c(ncn3C)c(-c3ccc(OC)cc3)n2)CC1	none
Cc1ccc(-n2[nH]c(C)c(CC(=O)O)c2=O)cc1	none
C[C@H](CO)N1C[C@H](C)[C@@H](CN(C)C(=O)Nc2cccc(C(F)(F)F)c2)OCc2ccccc2-c2ccccc2C1=O	none
CCOC(=O)c1cccnc1-c1ccc(OC)cc1OC	none
CC(C)Oc1ccc(CN2CCN(Cc3cccc(F)c3)CC2)cc1CO	none
Cc1oc(-c2ccc(C(=O)NCCc3cccs3)cc2)nc1CN1CCc2ccccc21	Tgondii IFNg -88.6
Cc1nn(CCO)cc1CN1CCN(S(=O)(=O)c2ccccc2)CC1	none
O=c1nc(Nc2ccc(OC(F)(F)F)cc2)c2ccccc2o1	none
CCOc1cc2c(cc1OCC)C(c1ccccc1)N(c1ccc(C(=O)O)cc1)C(=O)C2 (stereo not drawn)	none
C[C@H]1CN([C@@H](C)CO)C(=O)c2ccccc2-c2ccccc2CO[C@H]1CN(C)C(=O)NC1CCCCC1	none
CC1CCN(c2nc(C(=O)NCC(C)c3ccccc3)nc3ccccc23)CC1 (stereo not drawn)	none
Cc1nc(N2CCCC2)sc1C(=O)Nc1cccc(N2CCCCS2(=O)=O)c1	none
O=C1CN(C(=O)CSc2nc(C3CCCCC3)nc3ccccc23)c2ccccc2N1	Tgondii IFNg -97.8
Cc1ccccc1CSCC(=O)Nc1c[nH]c(=O)[nH]c1=O	none
COc1ccc(-c2nnc(-c3nc(NCc4cccc(Cl)c4)c4ccccc4n3)o2)cc1	none
COC(=O)c1c(NCCc2c[nH]c3ccccc23)c2cc(Cl)ccc2[nH]c1=O	Tgondii IFNg -115
Cc1ccc(NC(=O)CCNS(=O)(=O)c2ccccc2)c(C(=O)c2ccccc2)c1	none
Cc1cc(=O)[nH]c(C)c1NC(=O)c1cccc(CN2CCN(CCO)CC2)c1	none
CCCCc1cn(CC2CCN(C(=O)c3sc(C)nc3C)CC2)nn1	none
Cc1cccc(S(=O)(=O)N2CCc3c(CNc4ncccn4)nn(C)c3C2)c1	none
Fc1ccccc1CNc1nc(-c2nnc(-c3ccccc3)o2)nc2ccccc12	Tgondii IFNg -75.8
Cc1onc(-c2ccccc2)c1CNC(=O)NC1CCN(C(=O)OCc2ccccc2)CC1	Tgondii IFNg -82.0
Cn1cc(-c2ncnc3c2CCN(c2ncc(F)cn2)CC3)cn1	none
CN(C)c1cccc(C(=O)N2CCC3(CCC(CN)OC3)CC2)c1 (stereo not drawn)	none
Fc1ccc(CSc2nnnn2-c2ccc3c(c2)OCO3)c(Cl)c1	Tgondii IFNg -72.4
Cc1nc(C)c(CC(=O)Nc2ncc(Cc3ccc(F)cc3)s2)s1	Tgondii IFNg -80
CC(C)NC(=O)N1CCC2(CC1)OC(C(=O)N(C)Cc1ccccn1)Cn1ccnc12 (stereo not drawn)	none
O=C(CN1Cc2ccccc2OC(c2ccsc2)C1)N1CCCC1c1nccs1 (stereo not drawn)	none
CCOC(=O)c1cc(C(=O)OC)c(C)nc1N1CCCN(Cc2ccc(F)cc2)CC1	Tgondii IFNg -77
CCOc1ccc(-c2nc(Cn3c(=O)c4cccnc4n(-c4ccccc4OC)c3=O)c(C)o2)cc1	none
CCCS(=O)(=O)N1CCc2ncc(CN(C)C)n2CC1	none
CC(C)Nc1nc2c(cc1C(=O)N1CCCC1)CCN(CC1CC1)CC2	none
Cc1cccc2c(C(=O)NCc3nc(-c4ccccc4)no3)cc(=O)[nH]c12	none
Cc1cccc(-c2nc(C)c(CCNS(=O)(=O)c3ccc(I)cc3)s2)c1	none
CN(C)C(=O)N1CCCn2c(nc(Cn3cncn3)cc2=O)C1	none
